Experimental data published in PubChem BioAssay AID720504 (National Center for Advancing Translational Sciences (NCATS), 2013).
About 10,000 (2.8%) of roughly 360,000 compounds were called active. About 4% were inconclusive and are not listed. Calls come from the whole dose curve; as a rule, active = well fitted inhibition curve with a large enough effect; inconclusive = small, poorly fitted or top-dose-only effect; inactive = flat fitted curve, though single readings scatter. The list comes from a sample in which actives are over-represented; it also holds similar structures and randomly drawn compounds.

target: Serine/threonine-protein kinase PLK1 (Homo sapiens) (UniProt P53350); assay: qHTS for Inhibitors of PLK1-PDB (polo-like kinase 1 - polo-box domain): Primary Screen; details: Plk1 PBD binding of FITC phosphopeptide, fluorescence polarization; note: nearly all actives have a fitted effect of over 65% in size; for max response, negative = inhibition: series mostly up to about 57 µM
Sequence (P53350 whole entry, looked up, the tested form may be a part): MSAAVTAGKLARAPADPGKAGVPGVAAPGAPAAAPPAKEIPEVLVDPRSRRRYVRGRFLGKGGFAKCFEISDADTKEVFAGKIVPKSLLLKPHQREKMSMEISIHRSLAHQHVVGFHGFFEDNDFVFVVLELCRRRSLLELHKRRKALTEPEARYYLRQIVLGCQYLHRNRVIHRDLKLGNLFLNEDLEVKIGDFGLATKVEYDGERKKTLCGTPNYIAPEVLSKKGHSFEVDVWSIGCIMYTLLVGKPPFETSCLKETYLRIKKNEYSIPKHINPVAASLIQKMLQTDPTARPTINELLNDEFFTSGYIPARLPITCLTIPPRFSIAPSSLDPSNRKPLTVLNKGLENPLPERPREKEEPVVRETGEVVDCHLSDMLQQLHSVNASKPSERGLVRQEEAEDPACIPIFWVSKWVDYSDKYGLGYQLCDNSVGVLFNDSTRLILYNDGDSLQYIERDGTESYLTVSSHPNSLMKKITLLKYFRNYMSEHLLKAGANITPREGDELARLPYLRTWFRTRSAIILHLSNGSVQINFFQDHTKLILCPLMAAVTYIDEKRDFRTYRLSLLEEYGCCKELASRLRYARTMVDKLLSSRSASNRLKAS
% is set by controls: 0 for no effect and ±100 for the full control effect; potency is the fitted concentration of half-maximal effect.

SMILES | max response, negative = inhibition | Potency
Cc1ccc(C(=O)Nc2c(-c3ccccc3)[nH][nH]c2=O)cc1 |  | 23.8 µM (active)
Cc1cc(NC(=O)CSc2nc(C(C)C)nc3sc4c(c23)CCC(C)C4)no1 (stereo unspecified) | -3.46% (inactive) | 
COC(=O)[C@]12CCCCC=C1N(Cc1ccco1)C(=O)[C@H](CC(=O)NCCCCc1ccccc1)C2 | -4.79% (inactive) | 
OC[C@@H]1CN(Cc2cccs2)C[C@H](n2cnc3c(NC4CCCC4)ncnc32)O1 | -8.04% (inactive) | 
OC[C@@H]1CN(Cc2ccc(F)cc2)C[C@H](n2cnc3c(NC4CCCC4)ncnc32)O1 | -5.68% (inactive) | 
CCC(c1nc2ccccc2[nH]1)n1c(=O)c(-c2cccs2)nc2ccccc21 (stereo unspecified) | 7.42% (inactive) | 
COc1cc(NC(=O)C2=C(C)OCCS2)c(Cl)cc1C(=O)NCCCN1CCCC(C)C1 (stereo unspecified) | -4.33% (inactive) | 
Cc1sc2nc(-c3ccccc3F)oc(=O)c2c1C | -3.03% (inactive) | 
O=C(CC(n1cncn1)C(Cl)(Cl)Cl)c1ccc([N+](=O)[O-])cc1 (stereo unspecified) |  | 23.8 µM (active)
O=C(C[C@H]1CC[C@H]2[C@@H](COC[C@H](O)CN2C(=O)c2ccccn2)O1)N1CCN(c2ccccc2)CC1 | -2.29% (inactive) | 
O=C(Cc1ccc(Br)cc1)N1CCN(c2ccccn2)CC1 |  | 29.9 µM (active)
Cc1ccc(CNC(=O)c2cccnc2Cl)cc1 | -17.3% (inactive) | 
Cc1ccc(Cc2c(-c3ccccc3)nc3ccc(Cl)cn23)cc1 | -1.42% (inactive) | 
CCCNC(=O)c1cc(C2CCCN(C(=O)c3ccc4c(c3)CCO4)C2)on1 (stereo unspecified) | -6.48% (inactive) | 
C#CCOc1ccccc1/C=C1/C(=O)ON=C1C |  | 2.38 µM (active)
O=[N+]([O-])c1ccccc1S(=O)(=O)Nc1cccc2cccnc12 | -7.49% (inactive) | 
CC(=O)N1c2ccccc2N(Cc2ccc([N+](=O)[O-])cc2)C(=O)C1(C)C |  | 29.9 µM (active)
COc1ccc(C(C[N+](=O)[O-])n2nc(C)cc2C)cc1 (stereo unspecified) |  | 26.7 µM (active)
Cc1ccccc1C(=O)Nc1ccccc1Sc1ccccc1 | 2.65% (inactive) | 
Cc1c(C(=O)c2cccc([N+](=O)[O-])c2)c2ccccn2c1CCC#N | -8.17% (inactive) | 
COC(=O)c1c(NC(=O)C(=O)N2CCCCC2)sc2c1CC(C)(C)OC2 | -13.1% (inactive) | 
CC1=C(C(=O)N2CCOCC2)CC(CC(=O)NCCCN(C)C)C(=O)N1Cc1ccc(C(C)(C)C)cc1 (stereo unspecified) | -2.35% (inactive) | 
S=C(c1ccc(-c2ccccc2)o1)N1CCCCC1 |  | 9.47 µM (active)

SMILES | max response, negative = inhibition | Potency
NC(=O)C1(C(N)=O)OC1c1ccc(Cl)cc1Cl (stereo unspecified) |  | 16.8 µM (active)
COc1ccc(C(CNC(=O)c2ccc(OCc3cscn3)cc2)N2CCCC2)cc1 (stereo unspecified) | 3.78% (inactive) | 
CCCCCCN1CCN(C2CN(Cc3cn(Cc4ccc(F)cc4)nn3)S(=O)(=O)C2)CC1 (stereo unspecified) | 3.67% (inactive) | 
O=C(CCC(=O)OCc1ccc(Cl)cc1)Nc1ccccc1 | -4.01% (inactive) | 
CCCc1cc(=O)oc2c(C)c(OCC(=O)NCc3ccccn3)ccc12 | 0.145% (inactive) | 
O=C(NCCCCCCCCCNC(=O)C(F)(F)F)C(F)(F)F | -1.31% (inactive) | 
CC(=O)Nc1ccccc1NC(=O)c1cc(C)cc(C)c1 |  | 9.47 µM (active)
Cc1nnc(SCC(=O)Nc2cccc(N)c2)n1-c1ccccc1 |  | 26.7 µM (active)
CCCCNC(=O)C[C@@H]1C[C@@]2(C(=O)OC)CC(C)(C)CC=C2N(Cc2ccco2)C1=O | 0.813% (inactive) | 
Cn1c(=O)c(C(=O)Nc2ncccn2)c(O)c2ccccc21 |  | 8.44 µM (active)
O=C(NCC(O)c1nc2ccccc2[nH]1)c1ccc(Br)cc1 (stereo unspecified) | -3.2% (inactive) | 
OC[C@@H]1CN(Cc2ccncc2)C[C@H](n2cnc3c(N4CCN(c5ccccc5)CC4)ncnc32)O1 | -12.1% (inactive) | 
COc1ccc(S(=O)(=O)N2CCCCCC2)cc1C(=O)N(C)Cc1cccc(OC)c1OC | -7.8% (inactive) | 
CSc1sc(C(=O)NC(=O)NCc2cccnc2)c(C)c1-c1ccon1 | -0.192% (inactive) | 
COC(=O)c1ccc(/C=N/N2C(C)CCCC2C)cc1 (stereo unspecified) | -11.6% (inactive) | 
Nc1ccc(S(=O)(=O)Nc2nccc(/C=C/c3ccc(Br)s3)n2)cc1 |  | 9.47 µM (active)
OC(c1ccccc1)c1nc(/C=C/c2ccc(C(F)(F)F)cc2)cs1 (stereo unspecified) | -1.28% (inactive) | 
COc1ccc(CS(=O)/C(Cl)=C(/Cl)C(=O)Nc2ccc(OC)nc2)cc1 (stereo unspecified) |  | 2.67 µM (active)
CC1(C(=O)Nc2cccc3cccnc23)CCN1C(=O)CCC1CCCC1 (stereo unspecified) | 0.774% (inactive) | 
CCc1c(N=O)c(-c2ccccc2)n(O)[n+]1[O-] | -2.08% (inactive) | 
Nc1ncnc2c1ncn2[C@@H]1O[C@H](C(=O)N2CCCN(Cc3ccccc3F)CC2)[C@@H](O)[C@H]1O | -0.717% (inactive) | 
CCOc1ccc2c(c1)c(=O)c(S(=O)(=O)c1ccc(C)cc1)cn2CC |  | 26.7 µM (active)
COCOCCn1cc(CN2CCS(=O)(=O)N(Cc3ccc(-c4cccc(N(C)C)c4)cc3)C(CC(C)C)C2=O)nn1 (stereo unspecified) | -14.2% (inactive) | 

SMILES | max response, negative = inhibition | Potency
COc1ccccc1Cc1c(-c2ccc(Cl)cc2)nc2c3ccccc3ccn12 | -5.7% (inactive) | 
Cc1ccnc(NS(=O)(=O)c2ccc(NC(=O)c3ccc(S(=O)(=O)N4CCOCC4)cc3)cc2)n1 | -5.87% (inactive) | 
COc1ccc(S(=O)(=O)N(C)C)cc1NC(=O)COC(=O)c1n[nH]c2ccccc12 | -0.239% (inactive) | 
Cc1noc(C)c1CCC(=O)N1CCCC(CO)(Cc2ccccc2)C1 (stereo unspecified) | -15.4% (inactive) | 
CN(C)c1ccc(C(=S)N2CCN(C(=S)Nc3ccc(Cl)cc3)CC2)cc1 |  | 6.7 µM (active)
CCCCN1CC(N2CCN(Cc3cccc(C)c3)CC2)CS1(=O)=O (stereo unspecified) | -2.99% (inactive) | 
CCOc1cccc(/C=N/N2C(=O)CSC2=S)c1O |  | 11.9 µM (active)
CCOC(=O)C1=CCC2C(=O)N(Cc3ccccc3)C(=O)C12 (stereo unspecified) | -2.51% (inactive) | 
OC[C@@H]1CN(Cc2ccc(Cl)cc2)C[C@H](n2cnc3c(NCc4ccncc4)ncnc32)O1 | -6.44% (inactive) | 
COCCNc1ncnc2c1ncn2[C@H]1CN(Cc2ccc(OC)cc2)C[C@@H](CO)O1 | 5.71% (inactive) | 
CS(=O)(=O)/C(C#N)=C/c1cccn1S(=O)(=O)c1ccc([N+](=O)[O-])cc1 | -19.8% (inactive) | 
O=C(Nc1cccc2ccccc12)c1[nH]c(-c2ccccc2)c2c1C(=O)N(C1CC1)C2=O | -21.7% (inactive) | 
CC1(C(=O)NS(=O)(=O)c2ccc(Cl)cc2)CCN1C(=O)CC1CCCC1 (stereo unspecified) | -6.5% (inactive) | 
Cc1ccc(S(=O)(=O)N2CCN(S(=O)(=O)N3CCOCC3)CC2)cc1 | -4.72% (inactive) | 
COc1ccc(C2OC(CCc3ccccc3)Cc3[nH]c(=S)[nH]c(=O)c32)cc1 (stereo unspecified) | -0.658% (inactive) | 
CC(C)Oc1cc(F)ccc1-c1cc(C(=O)Nc2ccc(F)cc2)[nH]n1 | -4.13% (inactive) | 
O=C(O)c1ccccc1NC(=O)c1ccccc1-c1ccccc1C(=O)O | -6.65% (inactive) | 
O=C(Nc1ccc(N2CCOCC2)cc1)c1cccc2c(-c3ccc(F)c(F)c3)coc12 | -15% (inactive) | 
COC(=O)[C@@]1(Cc2ccc(F)cc2)[C@H]2c3cc(C(=O)N(C)C)n(CCc4c[nH]c5ccc(OC)cc45)c3C[C@H]2CN1C(=O)c1ccccc1 | -0.876% (inactive) | 
CCc1ccc(NC(=O)C(=O)NNC(=O)c2cccs2)cc1 | -20.4% (inactive) | 
CCOC(=O)C1C(C)C(C(C)(C)C)N(S(=O)(=O)c2ccc(C)cc2)C1c1ccccc1 (stereo unspecified) | -10.1% (inactive) | 
CCOC(=O)[C@]12CCCC=C1N(CCC1=CCCCC1)C(=O)[C@H](CC(=O)NCCCOC)C2 | 2.46% (inactive) | 
CCOc1cc(/C=N/NC(=O)c2ccncc2)cc(Br)c1O | -2.72% (inactive) | 

SMILES | max response, negative = inhibition | Potency
CN(C)C(CNC(=O)c1cc(Br)c(Br)s1)c1ccco1 (stereo unspecified) | -5.95% (inactive) | 
Cc1noc(NS(=O)(=O)c2ccc(NC(=O)c3oc4ccc(F)cc4c3C)cc2)c1C | -10.8% (inactive) | 
CC(=O)Nc1ccc(-c2ccnc3c2CC(C(=O)NC(C)C)O3)cc1 (stereo unspecified) | -3.44% (inactive) | 
Cc1cccc(NC(=O)CN2CCCN(S(=O)(=O)c3ccc(Br)s3)CC2)c1 |  | 21.2 µM (active)
COc1ccc(/C=C2/C(=O)OCc3cc(OC)c(OC)cc32)c(OC)c1 | -13% (inactive) | 
CCCSc1nc2c(c(=O)n(C)c(=O)n2C)n1Cc1ccc(C)cc1 | -10.2% (inactive) | 
CCOC(=O)N1CCN(C(=O)C[C@@H]2C[C@@]3(C(=O)OC)CCCCC=C3N(CCC3=CCCCC3)C2=O)CC1 | 4.13% (inactive) | 
O=C(Nc1ccc(Cl)cc1)c1csc([C@H]2C[C@H](O)[C@@H](CO)O2)n1 | -10.3% (inactive) | 
CCO/C=C1\C(=O)N(c2ccc(OCC)cc2)C(=O)c2ccccc21 |  | 13.4 µM (active)
CCOc1ccc(N2C(=O)CSC2=NC#N)cc1 | -14.5% (inactive) | 
CC(C)(C)NC(=O)NC(=O)COC(=O)Cn1c(C(F)(F)F)nc2ccccc21 | -11.6% (inactive) | 
Cc1ccccc1C#CC1=CC(=O)CC(C)(C)C1 | -11.2% (inactive) | 
O=C(Nc1ccccc1-c1nnn(CC(=O)N2CCN(c3ccccc3)CC2)n1)c1cccs1 | -6.64% (inactive) | 
CSc1ccc(CN2CCC2(C)C(=O)NCc2ccccc2Br)cc1 (stereo unspecified) | 2.74% (inactive) | 
CN1CCN(C(=O)c2ccc(-c3cc4nc(NCc5cccnc5)n(C)c(=O)c4s3)cc2)CC1 | -24.5% (inactive) | 
COc1cccc(OCC(=O)NCCS(=O)(=O)N2CCN(c3ccccc3)CC2)c1 | -0.74% (inactive) | 
c1ccc(-c2cc(N3CCCCC3)c3ccccc3n2)cc1 | -13.3% (inactive) | 
NC(c1csc(NC(=O)Nc2cccc(C(F)(F)F)c2)n1)C1CCCCC1 (stereo unspecified) | -5.95% (inactive) | 
COC(=O)c1cn(C(=O)c2ccc(Cl)cc2)c2ccccc12 | -5.55% (inactive) | 
CCc1nc2ccc(C(=O)NC3CCN(Cc4ccccc4)CC3)cn2c1N(C)CCN1CCOCC1 | -5.14% (inactive) | 
O=C(CCCN1CCc2[nH]c3ccc(F)cc3c2C1)c1ccc(F)cc1 | -6.15% (inactive) | 
COc1cccc(NC(=O)N(C)C[C@@H]2Oc3ncc(Br)cc3C(=O)N([C@@H](C)CO)C[C@H]2C)c1 | -14.8% (inactive) | 
